Data taken from the supplement of paper PMC12645437, “Orthogonal IMiD-Degron Pairs Induce Selective Protein Degradation in Cells” (ACS Chemical Biology, 2025).
Whole data set: some 8,300 sequences, median “log2 fold change of degron read counts, EGFP-low vs EGFP+ sorted cells (limma voom), compound-induced degradation” near -1.1, cut for the highest 2% near 3.2. This is one part of a sample in which the highest values are shown more often than they occur.

B1: 46F_47M_49D_50V_52G_53A_54T_55F_67L_, Q9UKT9 (peptide)
chain: FMCDVCGATFTQKGNLLRHIKL
B2: 46F_47I_49P_50I_52G_53A_54L_55F_67L_, Q9UKT9 (peptide)
chain: FICPICGALFTQKGNLLRHIKL
B3: 46L_47R_49P_50I_52G_53F_54G_55C_67L_, Q9UKT9 (peptide)
chain: LRCPICGFGCTQKGNLLRHIKL
B4: 46L_47Q_49P_50I_52G_53F_54A_55C_67L_, Q9UKT9 (peptide)
chain: LQCPICGFACTQKGNLLRHIKL
B5: 46L_47L_49P_50I_52G_53F_54A_55C_67L_, Q9UKT9 (peptide)
chain: LLCPICGFACTQKGNLLRHIKL
B6: 46L_47I_49P_50I_52G_53F_54A_55C_67L_, Q9UKT9 (peptide)
chain: LICPICGFACTQKGNLLRHIKL
B7: 46L_47W_49P_50I_52G_53F_54A_55C_67L_, Q9UKT9 (peptide)
chain: LWCPICGFACTQKGNLLRHIKL
B8: 46L_47Y_49P_50I_52G_53F_54G_55C_67L_, Q9UKT9 (peptide)
chain: LYCPICGFGCTQKGNLLRHIKL
B9: 46L_47F_49P_50I_52G_53F_54G_55C_67L_, Q9UKT9 (peptide)
chain: LFCPICGFGCTQKGNLLRHIKL
B10: 46L_47M_49P_50I_52G_53F_54A_55C_67L_, Q9UKT9 (peptide)
chain: LMCPICGFACTQKGNLLRHIKL
B11: 46L_47G_49P_50I_52G_53F_54A_55C_67L_, Q9UKT9 (peptide)
chain: LGCPICGFACTQKGNLLRHIKL
B12: 46F_47H_49E_50I_52G_53R_54H_55F_67L_, Q9UKT9 (peptide)
chain: FHCEICGRHFTQKGNLLRHIKL
B13: 46F_47V_49N_50Q_52G_53A_54C_55F_67L_, Q9UKT9 (peptide)
chain: FVCNQCGACFTQKGNLLRHIKL
B14: 46L_47N_49P_50I_52G_53F_54E_55C_67L_, Q9UKT9 (peptide)
chain: LNCPICGFECTQKGNLLRHIKL
B15: 46F_47W_49E_50Q_52G_53A_54R_55F_67L_, Q9UKT9 (peptide)
chain: FWCEQCGARFTQKGNLLRHIKL
B16: 46F_47M_49P_50I_52G_53R_54P_55F_67L_, Q9UKT9 (peptide)
chain: FMCPICGRPFTQKGNLLRHIKL
B17: 46F_47S_49E_50I_52G_53R_54E_55F_67L_, Q9UKT9 (peptide)
chain: FSCEICGREFTQKGNLLRHIKL
B18: 46F_47A_49D_50Q_52G_53A_54S_55F_67L_, Q9UKT9 (peptide)
chain: FACDQCGASFTQKGNLLRHIKL

Molecular target: T1, CRBN, Q96SW2
T1 chain: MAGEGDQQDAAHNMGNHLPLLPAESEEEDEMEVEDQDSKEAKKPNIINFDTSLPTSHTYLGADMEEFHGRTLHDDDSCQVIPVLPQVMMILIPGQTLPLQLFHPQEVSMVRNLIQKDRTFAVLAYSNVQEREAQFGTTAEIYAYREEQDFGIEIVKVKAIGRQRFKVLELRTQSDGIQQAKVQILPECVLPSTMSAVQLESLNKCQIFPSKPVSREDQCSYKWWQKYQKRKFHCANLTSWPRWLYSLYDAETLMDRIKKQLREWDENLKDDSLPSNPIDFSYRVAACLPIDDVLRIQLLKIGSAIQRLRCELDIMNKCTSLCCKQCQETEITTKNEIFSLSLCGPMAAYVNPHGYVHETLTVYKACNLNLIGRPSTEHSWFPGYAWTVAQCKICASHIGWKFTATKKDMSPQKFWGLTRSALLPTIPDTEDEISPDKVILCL
Test: log2 fold change of degron read counts, EGFP-low vs EGFP+ sorted cells (limma voom), compound-induced degradation; higher = more compound-induced degradation of the degron-EGFP fusion; degrons are variants of IKZF1/3 zinc finger 2; compound dose not given here
Details: Jurkat, 18 h

[1] = compound: compound 19 (5-tert-butyl-thalidomide)
[2] = compound: compound 22 (5-morpholino-thalidomide)
[3] = compound: compound 33 (diphenyl IMiD analogue)
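Also: pooled lentiviral library of zinc finger degron-EGFP fusions in mCherry-positive Jurkat cells, FACS-sorted after compound exposure, with degron abundance counted by next-generation sequencing.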

Sequence | log2 fold change of degron read counts [1] | log2 fold change of degron read counts [2] | log2 fold change of degron read counts [3] | log2 fold change of degron read counts (compound: thalidomide)
B1 | -2.12 | -2.03 | 0.562 | -1.29
B2 | -1.19 | 0.987 | 1.39 | 1.34
B3 | 2.74 | 2.14 | 2.33 | 2.47
B4 | 2.66 | 2.96 | 2.47 | 3.55
B5 | 0.701 | 0.253 | 1.48 | 1.92
B6 | 0.747 | 2.69 | 1.82 | 2.87
B7 | 2.95 | 3.32 | 2.72 | 1.84
B8 | 3.31 | 2.96 | 2.48 | 1.46
B9 | 3.06 | 2.74 | 2.03 | 1.48
B10 | 1.55 | 2.48 | 2.86 | 2.97
B11 | 3.1 | 2.1 | 1.7 | 1.09
B12 | -0.861 | -2.23 | -1.35 | -1.95
B13 | -2.19 | -2.11 | -0.29 | -1.14
B14 | 1.07 | -0.0323 | 0.322 | 1
B15 | 1.69 | 3.12 | 0.0332 | -0.593
B16 | 0.216 | 0.55 | 1.39 | 0.856
B17 | -2.51 | -2.86 | -1.9 | -2.01
B18 | -0.53 | -1.83 | -2.25 | -3.41
